In PubChem BioAssay AID623996 (NMMLSC, 2012):
Entries with a potency or affinity are not part of this list. Calls of active or inactive are those of the source.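 How the source made its calls: active means fitted concentration giving half the maximal Nile Red retention below 100 µM; inactive means the rest.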

Each compound was assayed against Multidrug resistance protein CDR1 (Candida albicans) (UniProt P43071) (assay: Candida albicans Cdr1 pump inhibition curves – singleplex, Cherry Pick2 set, dose response (AID 623996)). Details: S. cerevisiae AD/CaCDR1, Nile Red efflux inhibition, flow cytometry; series mostly up to 100 µM.
Chain of Multidrug resistance protein CDR1 (Candida albicans) (P43071 whole entry, looked up): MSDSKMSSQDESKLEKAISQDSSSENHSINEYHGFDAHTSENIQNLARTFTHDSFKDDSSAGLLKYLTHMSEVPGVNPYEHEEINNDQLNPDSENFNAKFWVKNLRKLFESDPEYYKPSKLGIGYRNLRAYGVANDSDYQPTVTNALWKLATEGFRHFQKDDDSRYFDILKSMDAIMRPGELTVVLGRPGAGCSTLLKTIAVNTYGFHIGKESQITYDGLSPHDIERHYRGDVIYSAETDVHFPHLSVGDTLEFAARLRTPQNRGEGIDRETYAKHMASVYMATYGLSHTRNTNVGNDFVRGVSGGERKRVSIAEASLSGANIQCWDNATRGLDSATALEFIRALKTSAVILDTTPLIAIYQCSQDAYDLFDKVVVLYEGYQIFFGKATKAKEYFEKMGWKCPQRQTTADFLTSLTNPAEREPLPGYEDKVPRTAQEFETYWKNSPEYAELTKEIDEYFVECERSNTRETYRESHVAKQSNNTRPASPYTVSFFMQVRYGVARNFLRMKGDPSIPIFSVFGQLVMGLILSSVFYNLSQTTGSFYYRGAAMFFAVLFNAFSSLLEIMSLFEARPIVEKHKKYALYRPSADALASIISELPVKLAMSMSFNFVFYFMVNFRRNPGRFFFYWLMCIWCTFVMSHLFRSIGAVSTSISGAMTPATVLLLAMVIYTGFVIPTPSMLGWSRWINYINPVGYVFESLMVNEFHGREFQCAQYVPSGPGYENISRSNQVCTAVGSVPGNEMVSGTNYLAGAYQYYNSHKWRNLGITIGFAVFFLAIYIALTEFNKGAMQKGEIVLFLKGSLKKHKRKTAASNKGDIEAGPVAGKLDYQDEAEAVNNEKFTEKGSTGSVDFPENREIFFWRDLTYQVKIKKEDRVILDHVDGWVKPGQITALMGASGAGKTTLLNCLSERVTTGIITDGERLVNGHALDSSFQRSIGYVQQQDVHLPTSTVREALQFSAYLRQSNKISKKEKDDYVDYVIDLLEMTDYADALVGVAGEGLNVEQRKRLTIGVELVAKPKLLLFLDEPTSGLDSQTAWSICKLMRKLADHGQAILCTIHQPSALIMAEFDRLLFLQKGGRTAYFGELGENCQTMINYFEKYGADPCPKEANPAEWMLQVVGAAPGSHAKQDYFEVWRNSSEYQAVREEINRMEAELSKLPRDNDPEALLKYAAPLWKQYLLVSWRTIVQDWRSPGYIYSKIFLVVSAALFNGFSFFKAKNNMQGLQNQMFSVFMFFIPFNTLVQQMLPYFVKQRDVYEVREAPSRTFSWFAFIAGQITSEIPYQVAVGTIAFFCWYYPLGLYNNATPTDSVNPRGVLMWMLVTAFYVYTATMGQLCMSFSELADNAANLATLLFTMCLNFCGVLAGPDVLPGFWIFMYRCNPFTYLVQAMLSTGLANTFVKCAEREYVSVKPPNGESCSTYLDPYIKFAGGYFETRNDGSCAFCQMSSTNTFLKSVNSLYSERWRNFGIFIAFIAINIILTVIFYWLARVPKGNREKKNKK

outcome, inactive:
CCC(Cc1ccccc1)OC(=O)c1ccccc1C(=O)O (stereo not given), COc1cc(OC)c2ccc(=O)oc2c1C(CCN1CCCCC1)c1ccc(N(C)C)cc1 (stereo not given), O=C(Nc1ccccc1)C1=C[C@@H](c2ccc(Br)cc2)C[C@@H](OCCCCO)O1, Nc1ccc(C(=O)OCCc2ccccc2)cc1, NC1=NC[C@H](Cc2ccccc2)N1CCCCC1CCCCC1, COc1cc(OC)c2ccc(=O)oc2c1C(CCN1CCCC1)c1ccc(N(C)C)cc1 (stereo not given), NS(=O)(=O)c1ccc(N2N=C(c3ccccc3)CC2c2ccc(Br)cc2)cc1 (stereo not given), Cc1ccc(CN2C(=O)C(CC(C)C)Nc3ncnc(N4CCN(c5ccccc5)CC4)c32)cc1 (stereo not given), CCc1ccc(C2=NN(c3ccc(S(N)(=O)=O)cc3)C(c3ccc(F)cc3)C2)cc1 (stereo not given), CCO[C@@H]1OC(C(=O)Nc2ccccc2)=C[C@H](c2ccccc2)[C@H]1CCCO, CC1CN(c2nc3ccccc3nc2C(C#N)C(=O)NCc2ccc3c(c2)OCO3)CC(C)O1 (stereo not given), O=C(C[n+]1cc(-c2ccc(Cl)cc2)n2c1CCC2)N1c2ccccc2Sc2ccccc21, O=C(C1CCCN(c2ncnc3c2nc2n3CCCCC2)C1)N1CCN(c2ccccc2F)CC1 (stereo not given), CCCCNC(=O)C1CCC(CNc2nc(=S)[nH]c3ccccc23)CC1 (stereo not given), CCCCCCCCCC[N+](C)(C)CC/C=C1/c2ccccc2Sc2ccc(Cl)cc21, CCC(=O)N1CCN(c2ccc(Cl)cc2NC(=O)c2ccc3c(c2)OCCO3)CC1, N#CC(C(=O)NCc1ccccc1)c1nc2ccccc2nc1N1CCCC1 (stereo not given), O=C(c1ccoc1)N1CCC2(CC1)Oc1ccc(F)cc1C(=O)C21CC(c2ccc(Cl)cc2)=NO1 (stereo not given), O=C(C[n+]1cc(-c2ccc(F)cc2)n2c1CCC2)N1c2ccccc2Sc2ccccc21, CCCCN1Cc2cc(C(=O)c3cc(F)ccc3O)cnc2NC1=O, Cc1ccc(CNC(=O)C2CCC(CNc3nc(=S)[nH]c4ccccc34)CC2)cc1 (stereo not given), O=C(Nc1ccccc1)C1=C[C@@H](c2ccc(C(F)(F)F)cc2)C[C@@H](OCCCCO)O1, CCCCCc1cc(=O)oc2c(C(CCN3CCCC(C)C3)c3ccc(N(C)C)cc3)c(OC)cc(OC)c12 (stereo not given), CCN(CC)CCC(c1ccc(N(C)C)cc1)c1c(OC)cc(OC)c2ccc(=O)oc12 (stereo not given), Cc1ccc2c(c1)[C@H]1[C@H](CO2)[C@H](c2ccccc2)[C@]2(C)C(=O)Nc3cc(F)c(F)cc3C(=O)N12, COc1ccc(C2CC(c3ccccc3)=NN2c2ccc(S(N)(=O)=O)cc2)cc1 (stereo not given), Cc1cc(C)c2sc(N(CCCN(C)C)C(=O)c3ccc(Br)s3)nc2c1, C[C@H](CO)N1C[C@H](C)[C@@H](CN(C)S(=O)(=O)c2ccccc2)Oc2c(NC(=O)Nc3ccccc3)cccc2C1=O, Cc1ccc2sc(N(CCCN(C)C)C(=O)c3ccc(Br)s3)nc2c1C, O=C(Nc1ccccc1)C1=C[C@H](c2ccccc2)C[C@H](OCCCCO)O1
